Results filed as inconclusive are left out. The source made the active and inactive calls. Unless noted, the call rests on the fitted dose curve; in most records, active means well fitted curve in the direction sought with a large enough effect in the repeat runs; inconclusive means weak or mixed curves; inactive means no such curve, though single readings can be large; an effect the other way counts as inactive or inconclusive.
What was measured:
[1] = molecular target: Peroxisome proliferator-activated receptor gamma (Homo sapiens) (UniProt P37231); assay: qHTS assay to identify small molecule antagonists of the peroxisome proliferator-activated receptor gamma (PPARg) signaling pathway (AID 743191; calls by dose curve; further: series mostly up to about 63 µM; nearly all actives have a fitted effect of over 30% in size)
How it was run: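 GeneBLAzer PPARg UAS-bla HEK293H cells carrying a UAS-driven beta-lactamase reporter were plated at 3000 cells/well, preincubated 5 h at 37C, then given compound for 17 h at 37C; LiveBLAzer B/G FRET substrate was read after 1 h at room temperature.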

[2] = qHTS assay to identify small molecule antagonists of the peroxisome proliferator-activated receptor gamma (PPARg) signaling pathway - cell viability counter screen (AID 743194); details: Potency: co-treated with 50 nM rosiglitazone; further: nearly all actives have a fitted effect of over 55% in size
How it was run: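 PPARg-UAS-bla HEK293H cells were plated, rested 5 h at 37 C, then treated with compounds plus rosiglitazone (50 nM final) for 17 h at 37 C; viability was then read by CellTiter-Glo luminescence after 30 min at room temperature.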

[3] = qHTS assay for small molecule agonists of the antioxidant response element (ARE) signaling pathway (AID 743202; active means well fitted activation curve with a large enough effect in the signal ratio in the repeat runs, not every such curve was filed as active; the % refers to the signal ratio)
How it was run: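 Read-out: LiveBLAzer B/G FRET substrate fluorescence after 2 h at room temperature, following 16 h compound treatment at 37 C of HepG2 cells carrying an ARE-driven beta-lactamase reporter.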

[4] = qHTS assay for small molecule agonists of the antioxidant response element (ARE) signaling pathway - cell viability counter screen (AID 743203; calls by dose curve; further: nearly all actives have a fitted effect of over 55% in size)
How it was run: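 ARE-bla HepG2 cells were plated, rested 5 h at 37C/5% CO2, then exposed to compounds in DMSO for 16 h. Viability was read as CellTiter-Glo luminescence after 30 min at room temperature, in the same wells as the ARE screen.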

[5] = qHTS assay for small molecule activators of the heat shock response signaling pathway - cell viability counter screen (AID 743209); further: nearly all actives have a fitted effect of over 50% in size
How it was run: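 HSE-bla HeLa cells plated overnight, then exposed to Tox21 compounds (23 nL in DMSO) for 5 h at 37 C. After the bla reporter read, CellTiter-Glo was added in the same wells and luminescence read after 30 min at room temperature.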

[6] = qHTS assay for small molecule activators of the heat shock response signaling pathway (AID 743210; active means well fitted activation curve with a large enough effect in the signal ratio in the repeat runs, with a control signal flat, not every such curve was filed as active; the % refers to the signal ratio; further: series mostly up to about 63 µM)
How it was run: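 HSE-bla HeLa cells (beta-lactamase reporter under heat shock response elements) were exposed to compounds for 5 h at 37 C, then loaded with LiveBLAzer B/G FRET substrate for 2.5 h at room temperature before fluorescence reading.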

[7] = qHTS assay to identify small molecule agonists of the peroxisome proliferator-activated receptor delta (PPARd) signaling pathway - cell viability counter screen (AID 743211); further: nearly all actives have a fitted effect of over 55% in size
How it was run: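 Viability of GeneBLAzer PPARd UAS-bla HEK293H cells was assessed after 17 h compound incubation at 37C, using CellTiter-Glo reagent added after the reporter read and luminescence recorded 30 min later.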

[8] = molecular target: Peroxisome proliferator-activated receptor delta (Homo sapiens) (UniProt Q03181); assay: qHTS assay to identify small molecule agonists of the peroxisome proliferator-activated receptor delta (PPARd) signaling pathway (AID 743212; calls by dose curve)
How it was run: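 GeneBLAzer PPARd UAS-bla HEK293H cells (beta-lactamase reporter under UAS control), plated and rested 5 h at 37 C, then exposed to compounds in DMSO at 37 C; LiveBLAzer B/G FRET substrate added, 2 h room temperature, fluorescence read.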

[9] = qHTS assay to identify small molecule antagonists of the peroxisome proliferator-activated receptor delta (PPARd) signaling pathway - cell viability counter screen (AID 743213); further: nearly all actives have a fitted effect of over 50% in size
How it was run: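 Cytotoxicity counter screen: CellTiter-Glo luminescence read 30 min after addition, in the same wells as the reporter assay. There, PPARd UAS-bla HEK293H cells (3000/well) were treated 17 h at 37 C with compound and 300 nM L165041.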

[10] = molecular target: Peroxisome proliferator-activated receptor delta (Homo sapiens) (UniProt Q03181); assay: qHTS assay to identify small molecule antagonists of the peroxisome proliferator-activated receptor delta (PPARd) signaling pathway (AID 743215; active means well fitted inhibition curve with a large enough effect in the signal ratio in the repeat runs, not every such curve was filed as active; the % refers to the signal ratio;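 further: cells stimulated with agonist L165041 at 300 nM final during compound exposure; series mostly up to about 62 µM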)
How it was run: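 PPARd-bla HEK293H cells (UAS-bla reporter) preincubated 5 h, then given compound plus 300 nM final L165041 agonist for 17 h at 37 C. Beta-lactamase activity read by LiveBLAzer B/G FRET substrate fluorescence after 2 h at room temperature.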

[11] = qHTS assay to identify small molecule agonists of the farnesoid-X-receptor (FXR) signaling pathway - cell viability counter screen (AID 743218); further: nearly all actives have a fitted effect of over 45% in size
How it was run: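 FXR-UAS-bla HEK 293T cells exposed to compounds for 16 h at 37C. Cytotoxicity read in the same wells by CellTiter-Glo luminescence after 30 min at room temperature, following the beta-lactamase FRET read.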

[12] = qHTS assay to identify small molecule antagonists of the farnesoid-X-receptor (FXR) signaling pathway - cell viability counter screen (AID 743221; active means well fitted cell-killing curve with a large enough effect in the repeat runs, not every such curve was filed as active; further: nearly all actives have a fitted effect of over 50% in size)
How it was run: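 Quantitative HTS of the Tox21 10K library run in parallel with the beta-lactamase reporter read. HEK 293T cells carrying a UAS-driven bla reporter got compound and 50 uM CDCA (final) for 16 h; ATP-based luminescence followed.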

[13] = molecular target: Vitamin D3 receptor (Homo sapiens) (UniProt P11473); assay: qHTS assay to identify small molecule antagonists of the vitamin D receptor (VDR) signaling pathway (AID 743223; active means well fitted inhibition curve with a large enough effect in the signal ratio in the repeat runs, not every such curve was filed as active; the % refers to the signal ratio)
How it was run: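 Fluorescence from LiveBLAzer B/G FRET substrate, read after 2 h at room temperature, reflects beta-lactamase reporter activity in VDR-bla cells treated 16 h at 37C with compounds and agonist 1alpha,25-dihydroxyvitamin D3 (3 nM final).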

[14] = qHTS assay to identify small molecule agonists of the vitamin D receptor (VDR) signaling pathway - cell viability counter screen (AID 743224); further: series mostly up to about 63 µM; nearly all actives have a fitted effect of over 50% in size
How it was run: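 VDR-bla cells, 4 h after plating, exposed to compounds for 16 h at 37C; viability then read in the same wells as CellTiter-Glo luminescence after 30 min at room temperature, following the bla FRET read.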

[15] = molecular target: Bile acid receptor (Homo sapiens) (UniProt Q96RI1); assay: qHTS assay to identify small molecule antagonists of the farnesoid-X-receptor (FXR) signaling pathway (AID 743217; active means well fitted inhibition curve with a large enough effect in the signal ratio in the repeat runs, not every such curve was filed as active; the % refers to the signal ratio)
How it was run: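 FXR-UAS-bla HEK 293T cells (beta-lactamase reporter) given compound plus chenodeoxycholic acid (50 uM final), 16 h at 37C. LiveBLAzer B/G FRET substrate added for 2 h at room temperature; fluorescence read.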

[16] = molecular target: Bile acid receptor (Homo sapiens) (UniProt Q96RI1); assay: qHTS assay to identify small molecule agonists of the farnesoid-X-receptor (FXR) signaling pathway (AID 743220; active means well fitted activation curve with a large enough effect in the signal ratio in the repeat runs, not every such curve was filed as active; the % refers to the signal ratio)
How it was run: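 Beta-lactamase reporter under UAS control in GeneBLAzer FXR HEK 293T cells (5000/well) measured with LiveBLAzer FRET substrate after 2 h at room temperature. Compound exposure lasted 16 h at 37C.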

[17] = qHTS assay to identify small molecule that activate the aryl hydrocarbon receptor (AhR) signaling pathway - cell viability counter screen (AID 743086);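 further: HepG2 liver cells carrying the AhR DRE luciferase reporter; series mostly up to about 70 µM; nearly all actives have a fitted effect of over 45% in size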
How it was run: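 HepG2-AhR-luc (HG2L7.5c1) cells, 4000/well, were preincubated 5 h at 37C, exposed to compound in qHTS format for 24 hr at 37C, then given CellTiter-Fluor for 30 min; viability was read as fluorescence in the reporter wells.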

[18] = molecular target: Vitamin D3 receptor (Homo sapiens) (UniProt P11473); assay: qHTS assay to identify small molecule agonists of the vitamin D receptor (VDR) signaling pathway (AID 743222; calls by dose curve)
How it was run: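 VDR-bla cells plated 4 h at 37 C, then exposed to compounds for 16 h at 37 C. Beta-lactamase reporter activity measured by fluorescence after 2 h room-temperature loading with LiveBLAzer B/G FRET substrate.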

[19] = molecular target: Peroxisome proliferator-activated receptor gamma (Homo sapiens) (UniProt P37231); assay: qHTS assay to identify small molecule agonists of the peroxisome proliferator-activated receptor gamma (PPARg) signaling pathway (AID 743094; active means well fitted activation curve with a large enough effect in the signal ratio in the repeat runs, not every such curve was filed as active; the % refers to the signal ratio)
How it was run: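 GeneBLAzer PPARg UAS-bla HEK293H cells were plated, rested 5 h, then exposed to compounds for 17 h at 37C. Beta-lactamase activity was read by LiveBLAzer B/G FRET substrate fluorescence after 1 h at room temperature.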

Measured: Potency

Chain of Bile acid receptor (Homo sapiens) (Q96RI1 whole entry, looked up): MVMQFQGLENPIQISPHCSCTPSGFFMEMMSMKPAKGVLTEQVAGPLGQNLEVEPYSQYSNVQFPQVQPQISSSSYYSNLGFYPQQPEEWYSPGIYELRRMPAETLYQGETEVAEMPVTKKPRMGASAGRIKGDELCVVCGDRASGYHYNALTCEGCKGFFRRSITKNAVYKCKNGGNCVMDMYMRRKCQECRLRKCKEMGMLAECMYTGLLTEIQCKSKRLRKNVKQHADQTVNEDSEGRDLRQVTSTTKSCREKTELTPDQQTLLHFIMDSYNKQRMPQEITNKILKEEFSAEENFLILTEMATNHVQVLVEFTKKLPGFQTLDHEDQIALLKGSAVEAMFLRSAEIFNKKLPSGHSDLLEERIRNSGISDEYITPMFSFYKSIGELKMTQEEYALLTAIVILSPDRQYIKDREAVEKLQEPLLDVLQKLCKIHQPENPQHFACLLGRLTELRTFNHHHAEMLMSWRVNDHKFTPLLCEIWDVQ
Chain of Vitamin D3 receptor (Homo sapiens) (P11473 whole entry, looked up): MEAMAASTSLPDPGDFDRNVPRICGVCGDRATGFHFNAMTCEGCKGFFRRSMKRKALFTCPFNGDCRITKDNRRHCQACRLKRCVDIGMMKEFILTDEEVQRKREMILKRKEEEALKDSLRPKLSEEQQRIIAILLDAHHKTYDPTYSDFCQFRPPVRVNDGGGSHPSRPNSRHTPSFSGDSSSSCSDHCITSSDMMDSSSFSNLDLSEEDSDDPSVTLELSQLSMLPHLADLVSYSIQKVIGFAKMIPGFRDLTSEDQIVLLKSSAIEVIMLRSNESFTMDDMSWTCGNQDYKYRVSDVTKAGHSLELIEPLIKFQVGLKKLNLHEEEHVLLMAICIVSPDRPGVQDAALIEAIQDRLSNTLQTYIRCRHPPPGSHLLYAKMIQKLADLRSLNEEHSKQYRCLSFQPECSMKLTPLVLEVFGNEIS
Chain of Peroxisome proliferator-activated receptor gamma (Homo sapiens) (P37231 whole entry, looked up): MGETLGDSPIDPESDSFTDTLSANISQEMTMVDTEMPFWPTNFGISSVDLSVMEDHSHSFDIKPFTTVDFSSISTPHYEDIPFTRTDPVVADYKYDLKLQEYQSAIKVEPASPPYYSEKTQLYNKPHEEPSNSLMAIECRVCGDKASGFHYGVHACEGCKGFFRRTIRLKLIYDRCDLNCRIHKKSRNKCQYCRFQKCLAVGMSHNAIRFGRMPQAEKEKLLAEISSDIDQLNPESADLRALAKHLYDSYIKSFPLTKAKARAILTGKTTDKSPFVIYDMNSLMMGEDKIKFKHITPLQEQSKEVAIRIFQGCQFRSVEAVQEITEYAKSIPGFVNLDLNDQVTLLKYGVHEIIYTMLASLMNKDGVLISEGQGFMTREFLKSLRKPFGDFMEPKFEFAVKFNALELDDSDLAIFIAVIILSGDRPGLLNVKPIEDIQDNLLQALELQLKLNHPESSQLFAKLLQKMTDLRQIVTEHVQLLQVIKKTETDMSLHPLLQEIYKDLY
Chain of Peroxisome proliferator-activated receptor delta (Homo sapiens) (Q03181 whole entry, looked up): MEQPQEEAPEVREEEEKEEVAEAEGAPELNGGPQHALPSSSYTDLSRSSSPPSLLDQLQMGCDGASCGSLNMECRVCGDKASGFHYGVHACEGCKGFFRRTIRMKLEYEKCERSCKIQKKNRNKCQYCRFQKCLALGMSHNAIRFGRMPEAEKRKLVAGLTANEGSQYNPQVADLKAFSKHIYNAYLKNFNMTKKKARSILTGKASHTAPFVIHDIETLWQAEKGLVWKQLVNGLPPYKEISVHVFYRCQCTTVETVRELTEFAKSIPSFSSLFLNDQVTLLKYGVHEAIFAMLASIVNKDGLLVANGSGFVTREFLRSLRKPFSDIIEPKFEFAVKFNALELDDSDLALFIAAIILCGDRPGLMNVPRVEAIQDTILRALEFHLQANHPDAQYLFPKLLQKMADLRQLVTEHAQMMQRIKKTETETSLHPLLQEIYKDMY

O=c1[nH]c2ccccc2n1C1CCNCC1
not listed: [14] | [15] | [16] | [17] | [18] | [19]
inactive: all other assays above

CCc1ccc(C2CCNCC2)cc1
not listed: [13] | [15] | [16] | [17] | [18] | [19]
inactive: all other assays above

CC(C)(N)Cc1ccccc1Cl
not listed: [3] | [4] | [10] | [17] | [18] | [19]
inactive: all other assays above

Cc1ccc(S(=O)(=O)N[C@@H](CCCCN)C(=O)CCl)cc1
not listed: [6] | [8] | [10] | [13] | [16] | [17] | [18] | [19]
inactive: all other assays above

CC(=O)OCC1=C(C(=O)O)N2C(=O)[C@@H](N)[C@H]2SC1
not listed: [1] | [5] | [9] | [12] | [19]
inactive: all other assays above

CCCOC(=O)c1cncn1C(C)c1ccccc1 (centres undefined)
not listed: [13] | [15] | [16] | [17] | [18] | [19]
inactive: all other assays above

CC[C@@H](CO)NC(=O)[C@@H]1C=C2c3cccc4[nH]cc(c34)C[C@H]2N(C)C1
inactive: [2] | [3] | [4] | [5] | [7] | [8] | [9] | [11] | [12] | [14]

COC1=CC(=O)O[C@@H](/C=C/c2ccccc2)C1
not listed: [1] | [3] | [6] | [10]
inactive: all other assays above

COC[C@@H](NC(C)=O)C(=O)NCc1ccccc1
not listed: [3] | [13] | [15] | [16] | [17] | [18] | [19]
inactive: all other assays above

CCSC(=O)Cl
not listed: [1] | [3] | [6] | [8] | [10] | [13] | [17]
inactive: all other assays above

C=C(Cl)CCl
not listed: [6] | [15] | [16] | [17]
inactive: all other assays above

CC(C)(C)C(=O)C(Cl)Cl
not listed: [1] | [2] | [3] | [13] | [15] | [16] | [19]
inactive: all other assays above

CN1C(=O)COc2c(C(=O)NC3CN4CCC3CC4)cc(Cl)cc21 (centres undefined)
not listed: [3] | [6] | [15] | [16] | [19]
inactive: all other assays above

CCN1CCCC1CNC(=O)C(O)(c1ccccc1)c1ccccc1 (centres undefined)
not listed: [3] | [8] | [10] | [17] | [19]
inactive: all other assays above

CCCOc1nn(C(=O)NS(=O)(=O)c2ccccc2C(=O)OC)c(=O)n1C
not listed: [6] | [10] | [11] | [12] | [13] | [15] | [16] | [17]
inactive: all other assays above

c1ccc2c(c1)CCNC2
not listed: [15] | [16] | [19]
inactive: all other assays above

C=CCC1(C(C)CC)C(=O)NC(=O)NC1=O (centres undefined)
not listed: [3] | [6] | [15] | [16] | [17] | [19]
inactive: all other assays above

Clc1nc(Cl)nc(Nc2ccccc2Cl)n1
not listed: [2] | [3] | [10] | [13] | [15] | [16] | [17] | [18]
inactive: all other assays above

CC[C@@H](CO)NC(=O)[C@@H]1C=C2c3cccc4c3c(cn4C)C[C@H]2N(C)C1
not listed: [3] | [6] | [14] | [19]
inactive: all other assays above

CCN(CC)C1CCCCC1
not listed: [6] | [16] | [17]
inactive: all other assays above

CCC(CC)(CNC(=O)CCCO)c1cccc(OC)c1
not listed: [7] | [10] | [13] | [14] | [15] | [16] | [17] | [19]
inactive: all other assays above
